Assay in all cases: DAPPL (digital affinity profiling via proximity ligation, sequencing); 10 mM Tris-HCl pH 7.5, 50 mM NaCl, 1 mM DTT, 4% glycerol, room temperature, 30 min; GST-TFs on glutathione beads, 16-mer random dsDNA library, 0.1% formaldehyde crosslink after washing; high values mean tight binding
One test concerns the target T1, FLI1 (Homo sapiens, UniProt Q01543 1-452).
T1 sequence: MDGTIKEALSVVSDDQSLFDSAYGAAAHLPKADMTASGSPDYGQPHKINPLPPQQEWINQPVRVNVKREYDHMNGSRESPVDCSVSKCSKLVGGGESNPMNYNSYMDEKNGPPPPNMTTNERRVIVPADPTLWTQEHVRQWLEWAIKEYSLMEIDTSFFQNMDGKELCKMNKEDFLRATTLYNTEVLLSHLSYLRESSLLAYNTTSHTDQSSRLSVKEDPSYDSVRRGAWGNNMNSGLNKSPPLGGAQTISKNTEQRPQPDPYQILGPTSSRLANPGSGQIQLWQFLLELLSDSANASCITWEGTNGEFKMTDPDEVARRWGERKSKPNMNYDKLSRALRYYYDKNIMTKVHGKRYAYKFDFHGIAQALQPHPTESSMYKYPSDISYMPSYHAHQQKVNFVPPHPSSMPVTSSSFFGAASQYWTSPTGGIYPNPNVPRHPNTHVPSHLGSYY
To be noted: protein: recombinant; tags: N-terminal GST; dsDNA, one strand shown. The procedure, abridged:
(§1)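 A tag-only sample was pooled with DNA-barcoded human transcription factors that had been expressed in yeast as GST fusions and captured on glutathione beads. The pools were incubated for 30 min at room temperature with 200 nmole of a random double-stranded 16-mer DNA library in Tris/NaCl/DTT/glycerol buffer, then washed, crosslinked with 0.1% formaldehyde, proximity-ligated (BsaI/T4 ligase, 1 h, 37 °C), PCR-amplified and sequenced on an Illumina NextSeq500. Binding signal is each hexamer's read frequency for a factor divided by its frequency for the tag-only sample.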

The target of a further test is T2, ELK1 (Homo sapiens, UniProt P19419 1-428).
T2 sequence: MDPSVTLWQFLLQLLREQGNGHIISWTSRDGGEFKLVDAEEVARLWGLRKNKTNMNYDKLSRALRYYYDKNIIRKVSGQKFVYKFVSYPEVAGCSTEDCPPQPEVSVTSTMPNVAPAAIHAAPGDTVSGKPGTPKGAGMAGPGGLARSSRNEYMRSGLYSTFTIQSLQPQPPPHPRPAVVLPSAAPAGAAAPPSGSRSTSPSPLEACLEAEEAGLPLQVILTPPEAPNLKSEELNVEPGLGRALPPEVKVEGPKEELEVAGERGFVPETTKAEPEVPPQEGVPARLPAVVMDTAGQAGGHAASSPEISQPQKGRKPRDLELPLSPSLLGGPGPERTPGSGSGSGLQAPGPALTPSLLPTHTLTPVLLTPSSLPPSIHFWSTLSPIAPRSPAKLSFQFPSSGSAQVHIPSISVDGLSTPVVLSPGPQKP
To be noted: protein: recombinant; tags: N-terminal GST; dsDNA, one strand shown. The procedure, abridged: as §1

For a further test, the target named is T3, GABPA (Homo sapiens, UniProt Q06546 1-454).
T3 sequence: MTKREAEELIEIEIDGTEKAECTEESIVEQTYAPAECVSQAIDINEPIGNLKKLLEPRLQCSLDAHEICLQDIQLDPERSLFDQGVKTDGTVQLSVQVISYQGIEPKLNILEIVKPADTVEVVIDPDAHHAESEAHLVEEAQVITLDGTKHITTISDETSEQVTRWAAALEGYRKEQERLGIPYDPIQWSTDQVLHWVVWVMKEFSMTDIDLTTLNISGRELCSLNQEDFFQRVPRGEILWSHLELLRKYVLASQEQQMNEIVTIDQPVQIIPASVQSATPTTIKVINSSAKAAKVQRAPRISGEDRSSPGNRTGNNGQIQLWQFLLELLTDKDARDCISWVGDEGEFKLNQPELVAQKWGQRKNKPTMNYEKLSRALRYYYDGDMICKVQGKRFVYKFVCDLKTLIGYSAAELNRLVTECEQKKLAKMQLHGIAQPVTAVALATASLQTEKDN
To be noted: protein: recombinant; tags: N-terminal GST; dsDNA, one strand shown. Put shortly:
as §1

The target in a further test is T4, ERG (Homo sapiens, UniProt P11308 1-479).
T4 sequence: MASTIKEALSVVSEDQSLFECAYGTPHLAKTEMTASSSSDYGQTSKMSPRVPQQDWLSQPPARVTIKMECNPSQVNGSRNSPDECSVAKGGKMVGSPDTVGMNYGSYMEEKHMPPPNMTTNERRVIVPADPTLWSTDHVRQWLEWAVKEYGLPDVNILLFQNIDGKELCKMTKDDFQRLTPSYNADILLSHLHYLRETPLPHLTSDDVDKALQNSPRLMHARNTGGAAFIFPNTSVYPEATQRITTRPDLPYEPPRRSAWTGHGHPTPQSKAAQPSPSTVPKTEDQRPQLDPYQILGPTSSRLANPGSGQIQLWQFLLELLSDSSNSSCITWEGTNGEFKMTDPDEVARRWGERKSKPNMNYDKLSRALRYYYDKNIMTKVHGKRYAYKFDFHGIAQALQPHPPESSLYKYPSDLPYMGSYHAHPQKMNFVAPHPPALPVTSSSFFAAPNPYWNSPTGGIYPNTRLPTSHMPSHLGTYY
Particulars: protein: recombinant; tags: N-terminal GST; dsDNA, one strand shown. The procedure, abridged:
as §1

In a further test the target is ELF1 (Homo sapiens, UniProt P32519 1-619). Particulars: protein: recombinant; tags: N-terminal GST; dsDNA, one strand shown. Put shortly: as §1
The next test deals with T5, EHF (Homo sapiens, UniProt Q9NZC4 1-300).
T5 sequence: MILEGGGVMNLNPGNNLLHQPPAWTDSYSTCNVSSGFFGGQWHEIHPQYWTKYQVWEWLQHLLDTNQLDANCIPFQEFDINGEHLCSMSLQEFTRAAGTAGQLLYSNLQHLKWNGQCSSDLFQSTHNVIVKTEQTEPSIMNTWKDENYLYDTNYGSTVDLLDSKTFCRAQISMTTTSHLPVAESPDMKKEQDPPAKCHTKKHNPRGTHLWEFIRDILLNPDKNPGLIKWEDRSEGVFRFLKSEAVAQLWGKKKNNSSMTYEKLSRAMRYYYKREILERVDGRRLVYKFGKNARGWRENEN
Particulars: protein: recombinant; tags: N-terminal GST; dsDNA, one strand shown. Put shortly: as §1

A further test addresses SPI1 (Homo sapiens, UniProt P17947 1-270). Particulars: protein: recombinant; tags: N-terminal GST; dsDNA, one strand shown. The procedure, abridged: as §1
In another test the target is SPIB (Homo sapiens, UniProt Q01892 1-262). To be noted: protein: recombinant; tags: N-terminal GST; dsDNA, one strand shown. The procedure, abridged:
as §1

The target of another test is T6, ELK3 (Homo sapiens, UniProt P41970 1-407).
T6 sequence: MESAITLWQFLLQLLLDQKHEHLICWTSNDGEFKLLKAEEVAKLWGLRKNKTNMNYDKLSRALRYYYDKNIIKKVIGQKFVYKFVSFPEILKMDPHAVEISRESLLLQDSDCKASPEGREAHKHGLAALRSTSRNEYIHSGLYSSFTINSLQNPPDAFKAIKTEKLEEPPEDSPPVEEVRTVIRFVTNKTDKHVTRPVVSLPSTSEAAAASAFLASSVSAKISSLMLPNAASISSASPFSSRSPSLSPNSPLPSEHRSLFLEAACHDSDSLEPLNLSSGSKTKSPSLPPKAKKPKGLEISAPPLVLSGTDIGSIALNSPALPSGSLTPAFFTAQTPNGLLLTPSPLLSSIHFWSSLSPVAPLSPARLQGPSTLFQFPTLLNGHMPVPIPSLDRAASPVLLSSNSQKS
To be noted: protein: recombinant; tags: N-terminal GST; dsDNA, one strand shown. The procedure, abridged: as §1

In the next test the target is T7, FEV (Homo sapiens, UniProt Q99581 1-238).
T7 sequence: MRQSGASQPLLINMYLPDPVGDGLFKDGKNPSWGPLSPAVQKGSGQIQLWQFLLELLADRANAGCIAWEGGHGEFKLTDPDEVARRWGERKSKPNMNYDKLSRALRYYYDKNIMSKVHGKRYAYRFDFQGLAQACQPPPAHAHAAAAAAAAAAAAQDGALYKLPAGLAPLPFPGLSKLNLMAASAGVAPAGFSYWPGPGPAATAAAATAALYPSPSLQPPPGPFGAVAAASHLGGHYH
Particulars: protein: recombinant; tags: N-terminal GST; dsDNA, one strand shown. Put shortly: as §1

In the next test the target is ETV5 (Homo sapiens, UniProt P41161 1-510). To be noted: protein: recombinant; tags: N-terminal GST; dsDNA, one strand shown. Put shortly:
as §1

A further test addresses HSF1 (Homo sapiens, UniProt Q00613 1-529). To be noted: protein: recombinant; tags: N-terminal GST; chain copies: 3; dsDNA, one strand shown. The procedure, abridged:
as §1

The target of a further test is T8, SPIC (Homo sapiens, UniProt Q8N5J4 1-248).
T8 sequence: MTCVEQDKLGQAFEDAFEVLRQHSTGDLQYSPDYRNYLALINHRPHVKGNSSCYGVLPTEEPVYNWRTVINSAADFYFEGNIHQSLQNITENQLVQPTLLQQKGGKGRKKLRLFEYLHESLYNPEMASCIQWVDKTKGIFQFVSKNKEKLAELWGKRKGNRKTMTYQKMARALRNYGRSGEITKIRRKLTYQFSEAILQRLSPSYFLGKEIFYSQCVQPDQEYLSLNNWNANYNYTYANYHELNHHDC
Particulars: protein: recombinant; tags: N-terminal GST; dsDNA, one strand shown. The procedure, abridged:
as §1

For a further test, the target named is ELF4 (Homo sapiens, UniProt Q99607 1-663). To be noted: protein: recombinant; tags: N-terminal GST; dsDNA, one strand shown. Put shortly:
as §1

Another test has as its target T9, ELK4 (Homo sapiens, UniProt P28324-2 1-405).
T9 sequence: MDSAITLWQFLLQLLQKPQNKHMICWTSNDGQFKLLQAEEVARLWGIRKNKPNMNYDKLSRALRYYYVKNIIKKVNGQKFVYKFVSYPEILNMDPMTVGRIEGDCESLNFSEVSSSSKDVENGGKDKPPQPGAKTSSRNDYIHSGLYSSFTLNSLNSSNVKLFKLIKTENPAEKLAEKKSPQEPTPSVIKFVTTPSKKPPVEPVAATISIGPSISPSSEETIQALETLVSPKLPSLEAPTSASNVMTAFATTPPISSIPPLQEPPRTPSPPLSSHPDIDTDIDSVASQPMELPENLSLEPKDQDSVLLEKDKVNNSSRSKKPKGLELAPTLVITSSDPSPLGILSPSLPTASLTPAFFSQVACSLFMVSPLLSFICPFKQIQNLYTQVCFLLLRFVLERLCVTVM
Particulars: protein: recombinant; tags: N-terminal GST; dsDNA, one strand shown. The procedure, abridged: as §1

The next test deals with T10, ETV2 (Homo sapiens, UniProt O00321 1-342).
T10 sequence: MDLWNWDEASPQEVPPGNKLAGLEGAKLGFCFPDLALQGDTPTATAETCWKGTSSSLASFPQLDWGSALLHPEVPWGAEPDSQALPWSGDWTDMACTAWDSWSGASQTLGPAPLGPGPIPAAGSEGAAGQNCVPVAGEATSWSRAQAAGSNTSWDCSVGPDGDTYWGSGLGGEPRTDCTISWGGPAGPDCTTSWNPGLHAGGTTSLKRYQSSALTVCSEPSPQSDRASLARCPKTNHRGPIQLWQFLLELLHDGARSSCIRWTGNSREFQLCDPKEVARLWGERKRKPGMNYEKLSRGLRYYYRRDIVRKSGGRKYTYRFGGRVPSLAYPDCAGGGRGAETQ
Particulars: protein: recombinant; tags: N-terminal GST; dsDNA, one strand shown. The procedure, abridged: as §1

A further test has as its target T11, ELF3 (Homo sapiens, UniProt P78545 1-371).
T11 sequence: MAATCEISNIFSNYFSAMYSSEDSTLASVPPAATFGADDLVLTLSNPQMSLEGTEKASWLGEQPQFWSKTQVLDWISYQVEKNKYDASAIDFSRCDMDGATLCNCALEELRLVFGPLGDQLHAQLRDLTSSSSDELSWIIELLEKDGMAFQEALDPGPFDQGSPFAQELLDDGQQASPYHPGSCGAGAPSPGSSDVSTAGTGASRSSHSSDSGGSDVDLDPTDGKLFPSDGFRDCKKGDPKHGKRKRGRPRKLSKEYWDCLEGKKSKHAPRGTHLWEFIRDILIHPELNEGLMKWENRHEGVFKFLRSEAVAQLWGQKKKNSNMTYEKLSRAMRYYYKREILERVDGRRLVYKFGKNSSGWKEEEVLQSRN
To be noted: protein: recombinant; tags: N-terminal GST; dsDNA, one strand shown. The procedure, abridged:
as §1

A further test addresses CRX (Homo sapiens, UniProt O43186 1-299). To be noted: protein: recombinant; tags: N-terminal GST; dsDNA, one strand shown. Put shortly:
as §1

The next test concerns the target ETV1 (Homo sapiens, UniProt P50549 1-477). To be noted: protein: recombinant; tags: N-terminal GST; dsDNA, one strand shown. The procedure, abridged: as §1

CRX, sequence (O43186 whole entry): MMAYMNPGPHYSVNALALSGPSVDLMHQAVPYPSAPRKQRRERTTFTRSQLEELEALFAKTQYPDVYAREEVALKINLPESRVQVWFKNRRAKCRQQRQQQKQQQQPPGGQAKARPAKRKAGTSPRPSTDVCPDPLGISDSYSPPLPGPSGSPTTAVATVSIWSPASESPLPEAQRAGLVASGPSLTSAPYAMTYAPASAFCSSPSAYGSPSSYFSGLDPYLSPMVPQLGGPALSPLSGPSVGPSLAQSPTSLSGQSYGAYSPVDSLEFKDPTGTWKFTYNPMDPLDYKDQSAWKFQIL
HSF1, sequence (Q00613 whole entry): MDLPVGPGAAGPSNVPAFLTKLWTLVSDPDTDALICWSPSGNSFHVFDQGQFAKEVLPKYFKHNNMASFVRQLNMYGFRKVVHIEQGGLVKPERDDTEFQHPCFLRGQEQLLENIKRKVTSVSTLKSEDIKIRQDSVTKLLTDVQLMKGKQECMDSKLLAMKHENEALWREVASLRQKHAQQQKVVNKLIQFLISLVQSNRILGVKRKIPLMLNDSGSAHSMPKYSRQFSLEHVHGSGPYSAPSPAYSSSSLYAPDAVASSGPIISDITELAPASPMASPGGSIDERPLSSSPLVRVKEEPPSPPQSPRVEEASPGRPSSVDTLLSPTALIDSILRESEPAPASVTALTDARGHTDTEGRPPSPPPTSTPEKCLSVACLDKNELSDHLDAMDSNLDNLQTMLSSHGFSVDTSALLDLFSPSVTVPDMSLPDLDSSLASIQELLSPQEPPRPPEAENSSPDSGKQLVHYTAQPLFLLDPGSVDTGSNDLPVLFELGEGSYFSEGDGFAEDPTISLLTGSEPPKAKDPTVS
ETV1, sequence (P50549 whole entry): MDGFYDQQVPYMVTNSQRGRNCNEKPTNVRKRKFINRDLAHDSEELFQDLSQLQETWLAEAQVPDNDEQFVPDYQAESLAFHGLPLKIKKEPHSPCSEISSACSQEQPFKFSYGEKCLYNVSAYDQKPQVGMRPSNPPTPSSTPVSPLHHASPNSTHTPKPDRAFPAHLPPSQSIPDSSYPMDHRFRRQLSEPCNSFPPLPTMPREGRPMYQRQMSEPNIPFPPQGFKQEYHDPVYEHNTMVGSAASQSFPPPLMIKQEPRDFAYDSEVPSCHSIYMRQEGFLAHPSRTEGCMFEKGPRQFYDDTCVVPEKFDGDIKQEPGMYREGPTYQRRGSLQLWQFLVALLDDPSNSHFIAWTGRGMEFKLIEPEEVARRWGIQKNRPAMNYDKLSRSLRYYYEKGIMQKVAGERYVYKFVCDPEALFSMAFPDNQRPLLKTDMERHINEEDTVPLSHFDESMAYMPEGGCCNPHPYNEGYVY
ETV5, sequence (P41161 whole entry): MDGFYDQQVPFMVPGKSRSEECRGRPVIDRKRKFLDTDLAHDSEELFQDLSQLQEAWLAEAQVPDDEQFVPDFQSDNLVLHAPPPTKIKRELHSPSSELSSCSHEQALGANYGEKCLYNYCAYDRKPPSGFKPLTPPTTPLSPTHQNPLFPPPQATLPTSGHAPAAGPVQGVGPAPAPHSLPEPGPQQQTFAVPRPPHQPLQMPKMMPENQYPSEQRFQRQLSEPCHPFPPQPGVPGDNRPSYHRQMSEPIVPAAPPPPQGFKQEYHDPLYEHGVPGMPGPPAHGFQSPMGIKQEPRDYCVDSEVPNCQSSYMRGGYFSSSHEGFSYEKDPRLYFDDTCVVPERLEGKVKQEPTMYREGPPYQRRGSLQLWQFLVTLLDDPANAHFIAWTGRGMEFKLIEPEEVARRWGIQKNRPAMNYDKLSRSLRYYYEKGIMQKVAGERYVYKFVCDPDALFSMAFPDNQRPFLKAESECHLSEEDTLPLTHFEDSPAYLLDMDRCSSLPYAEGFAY
ELF4, sequence (Q99607 whole entry): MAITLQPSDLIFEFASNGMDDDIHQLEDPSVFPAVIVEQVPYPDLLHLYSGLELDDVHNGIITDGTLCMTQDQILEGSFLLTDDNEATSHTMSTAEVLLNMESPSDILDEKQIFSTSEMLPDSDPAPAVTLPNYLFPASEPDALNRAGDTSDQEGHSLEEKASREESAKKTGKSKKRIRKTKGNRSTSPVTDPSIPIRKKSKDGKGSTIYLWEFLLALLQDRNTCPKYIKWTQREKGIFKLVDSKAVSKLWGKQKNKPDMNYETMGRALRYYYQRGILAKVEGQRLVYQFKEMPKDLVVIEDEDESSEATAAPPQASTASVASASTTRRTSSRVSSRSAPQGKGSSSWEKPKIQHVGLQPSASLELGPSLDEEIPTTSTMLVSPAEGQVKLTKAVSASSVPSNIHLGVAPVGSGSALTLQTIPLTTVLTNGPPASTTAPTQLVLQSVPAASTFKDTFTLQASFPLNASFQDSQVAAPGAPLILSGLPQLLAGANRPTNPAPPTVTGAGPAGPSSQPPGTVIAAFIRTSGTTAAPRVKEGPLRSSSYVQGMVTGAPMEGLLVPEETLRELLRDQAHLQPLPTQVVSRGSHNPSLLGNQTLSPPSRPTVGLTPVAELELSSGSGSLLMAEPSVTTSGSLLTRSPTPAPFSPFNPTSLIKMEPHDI
ELF1, sequence (P32519 whole entry): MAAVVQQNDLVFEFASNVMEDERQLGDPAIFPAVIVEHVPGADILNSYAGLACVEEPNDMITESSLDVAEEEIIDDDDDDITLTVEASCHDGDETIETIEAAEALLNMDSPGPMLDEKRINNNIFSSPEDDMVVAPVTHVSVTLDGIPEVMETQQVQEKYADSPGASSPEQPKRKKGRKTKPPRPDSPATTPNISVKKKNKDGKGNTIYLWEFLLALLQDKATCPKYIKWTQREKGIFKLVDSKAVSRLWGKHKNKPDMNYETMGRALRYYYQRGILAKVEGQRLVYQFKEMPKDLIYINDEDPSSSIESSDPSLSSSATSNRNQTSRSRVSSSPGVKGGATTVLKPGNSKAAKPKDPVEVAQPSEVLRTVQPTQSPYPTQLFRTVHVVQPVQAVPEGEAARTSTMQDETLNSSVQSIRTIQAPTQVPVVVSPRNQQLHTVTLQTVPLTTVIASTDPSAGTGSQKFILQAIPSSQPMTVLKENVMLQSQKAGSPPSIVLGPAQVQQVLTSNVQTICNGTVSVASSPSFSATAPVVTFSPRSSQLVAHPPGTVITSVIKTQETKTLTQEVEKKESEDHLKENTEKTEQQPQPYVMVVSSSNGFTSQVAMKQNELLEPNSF
SPIB, sequence (Q01892 whole entry): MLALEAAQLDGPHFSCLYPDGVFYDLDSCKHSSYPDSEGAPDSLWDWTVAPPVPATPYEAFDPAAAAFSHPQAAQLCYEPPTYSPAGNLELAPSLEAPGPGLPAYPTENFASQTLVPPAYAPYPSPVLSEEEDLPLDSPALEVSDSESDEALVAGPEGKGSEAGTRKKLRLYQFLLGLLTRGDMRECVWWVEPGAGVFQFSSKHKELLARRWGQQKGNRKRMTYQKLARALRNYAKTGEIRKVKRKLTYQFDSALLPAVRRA

As for GCTCTT, the binding signal was 1.58 fold enrichment (6-mer frequency, TF over GST control) with FLI1; 1.55 fold enrichment (6-mer frequency, TF over GST control) with ELK1; 1.52 fold enrichment (6-mer frequency, TF over GST control) with GABPA; 1.39 fold enrichment (6-mer frequency, TF over GST control) in the test with ERG; 1.66 fold enrichment (6-mer frequency, TF over GST control) with ELF1; 1.29 fold enrichment (6-mer frequency, TF over GST control) in the test with EHF. Moreover, the binding signal in the test with SPI1 was 1.37 fold enrichment (6-mer frequency, TF over GST control); with SPIB it was 1.49 fold enrichment (6-mer frequency, TF over GST control); in the test with ELK3, 1.56 fold enrichment (6-mer frequency, TF over GST control); in the test with FEV, 1.48 fold enrichment (6-mer frequency, TF over GST control); in the test with ETV5, 1.53 fold enrichment (6-mer frequency, TF over GST control); with HSF1, 1.34 fold enrichment (6-mer frequency, TF over GST control). The binding signal with SPIC was 1.31 fold enrichment (6-mer frequency, TF over GST control); with ELF4, 1.56 fold enrichment (6-mer frequency, TF over GST control); with ELK4 it was 1.41 fold enrichment (6-mer frequency, TF over GST control); with ETV2, 1.61 fold enrichment (6-mer frequency, TF over GST control); with ELF3, 1.58 fold enrichment (6-mer frequency, TF over GST control); in the test with CRX, 1.55 fold enrichment (6-mer frequency, TF over GST control). In addition, in the test with ETV1, the binding signal was 1.54 fold enrichment (6-mer frequency, TF over GST control).

The record behind these values is article PMC7862700, “An all-to-all approach to the identification of sequence-specific readers for epigenetic DNA modifications on cytosine”.
